Data reported in PubChem BioAssay (NCI).
The panel holds about 79,000 compounds, 15% with a hit somewhere; the sample as a whole holds those more often. Active and inactive are the calls of the source. No stated cut-off is given here; in the data, active means growth inhibition above about 70%; inactive means the rest.

How the values were obtained:
[1] = NCI Yeast Anticancer Drug Screen. Data for the wt2 strain (AID 169);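 further: 0% = growth of vehicle-treated yeast cultures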; details: S. cerevisiae wt2 strain growth inhibition, hits give high values
How it was run: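 Values express reduction in yeast growth under compound treatment, referenced to vehicle-treated cells.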

[2] = NCI Yeast Anticancer Drug Screen. Data for the mlh1 strain (AID 171);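 further: 0% = growth of vehicle-treated control cultures of the same strain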; details: S. cerevisiae mlh1 strain growth inhibition, hits give high values
How it was run: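 Steps: expose the defined-mutant yeast strain to compound; expose a parallel culture to vehicle; measure growth; express compound effect as inhibition relative to the vehicle culture.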

[3] = NCI Yeast Anticancer Drug Screen. Data for the sgs1 strain (AID 173);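 further: 0% = growth of vehicle-only control cultures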; details: S. cerevisiae sgs1 mutant, hits give high values
How it was run: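 Treat defined-mutant yeast with compound; measure growth; calculate inhibition relative to vehicle-treated cells.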

[4] = NCI Yeast Anticancer Drug Screen. Data for the mlh1 rad18 strain (AID 175); details: S. cerevisiae mlh1 rad18 strain growth inhibition, hits give high values
How it was run: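 Test agents were incubated with a yeast strain of defined genotype (DNA damage repair defect). Inhibition of growth was derived by comparison with vehicle-exposed cultures.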

[5] = NCI Yeast Anticancer Drug Screen. Data for the rad18 strain (AID 177); details: S. cerevisiae rad18 mutant growth inhibition, hits give high values
How it was run: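 A genetically defined yeast mutant impaired in DNA damage repair was treated with test compounds, then its growth was measured against cultures receiving vehicle alone.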

[6] = NCI Yeast Anticancer Drug Screen. Data for the rad52 strain (AID 147);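 further: 0% = growth of vehicle-treated control cultures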; details: S. cerevisiae rad52 mutant growth inhibition, hits give high values
How it was run: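 Screen used a yeast mutant impaired in DNA repair. After compound exposure, growth was measured. Values reflect inhibition compared with vehicle-treated cells.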

[7] = NCI Yeast Anticancer Drug Screen. Data for the wt1 strain (AID 149);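 further: 0% = growth of vehicle-treated wt1 cultures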; details: S. cerevisiae wt1 strain (SPY 50644) growth inhibition, hits give high values
How it was run: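 wt1 yeast, compound-treated; % growth inhibition vs vehicle control.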

[8] = NCI Yeast Anticancer Drug Screen. Data for the rad50EPP+ strain (AID 151);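 further: 0% = growth of vehicle-treated control cultures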; details: S. cerevisiae rad50 mutant strain, hits give high values
How it was run: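 Exposing the rad50EPP+ strain to each compound, growth was compared with vehicle-only cultures to give inhibition.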

[9] = NCI Yeast Anticancer Drug Screen. Data for the mgt1 strain (AID 153); details: S. cerevisiae mgt1 mutant growth inhibition, hits give high values
How it was run: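 Genetically defined yeast (mgt1) treated with compound; inhibition of growth expressed against vehicle-treated controls.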

[10] = NCI Yeast Anticancer Drug Screen. Data for the rad50 strain (AID 155);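 further: 0% = growth of vehicle-only cultures of the same strain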; details: S. cerevisiae rad50 strain growth inhibition, hits give high values
How it was run: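 Genetically altered yeast (DNA repair pathway); compound treatment; growth inhibition vs vehicle ctrl.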

[11] = NCI Yeast Anticancer Drug Screen. Data for the mec2-1 strain (AID 157); details: S. cerevisiae mec2-1 strain, hits give high values
How it was run: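 Readout is yeast growth inhibition, normalised to vehicle-treated controls, in the mec2-1 strain exposed to compound.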

[12] = NCI Yeast Anticancer Drug Screen. Data for the rad14 strain (AID 159);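 further: 0% = growth of vehicle-treated control cultures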; details: S. cerevisiae rad14 strain growth inhibition, hits give high values
How it was run: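 Test compounds were applied to a repair-deficient yeast strain. Its growth was then compared with that of cultures given vehicle alone, and inhibition was expressed relative to those controls.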

[13] = NCI Yeast Anticancer Drug Screen. Data for the sgs1 mgt1 strain (AID 161);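 further: 0% = growth of cultures given vehicle only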; details: S. cerevisiae sgs1 mgt1 strain, hits give high values
How it was run: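 Yeast cells carrying a defined DNA-repair defect were exposed to test compounds. Growth inhibition was measured relative to vehicle-treated controls.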

[14] = NCI Yeast Anticancer Drug Screen. Data for the CLN2oe strain (AID 163);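 further: 0% = growth of vehicle-only control cultures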; details: S. cerevisiae CLN2oe strain, hits give high values
How it was run: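 Values reflect how much compound exposure reduced yeast growth, referenced to vehicle-exposed cells. Assay organism is a strain with a defined genetic change affecting cell-cycle control.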

[15] = NCI Yeast Anticancer Drug Screen. Data for the cln2 rad14 strain (AID 165);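 further: 0% = growth equal to vehicle treated cultures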; details: S. cerevisiae cln2 rad14 strain, hits give high values
How it was run: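 Relative to vehicle controls, growth inhibition of compound-treated cln2 rad14 yeast was recorded.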

[16] = NCI Yeast Anticancer Drug Screen. Data for the bub3 strain (AID 167); details: S. cerevisiae bub3 mutant strain, hits give high values
How it was run: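 Yeast carrying a defined mutation is treated with each compound, and growth is compared with that of vehicle-exposed cells to give inhibition.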

[17] = at 5.0 µM (retest, dose inferred, filed as 0.5)
[18] = at 50.0 µM (retest, dose inferred, filed as 5.0)

Measured: growth inhibition

CCCCCCCCCCCCCCCCCCNC(=S)/N=C/c1c(O)c2ccccc2[nH]c1=O
inactive: [1]; at 1.2 µM -3% | [1]; at 3.7 µM -1% | [1]; at 11.0 µM -2% | [1]; at 33.0 µM 4% | [1]; at 100.0 µM 20% | [2]; at 1.2 µM 0% | [2]; at 3.7 µM -2% | [2]; at 11.0 µM -3% | [2]; at 33.0 µM -4% | [2]; at 100.0 µM -4% | [3]; at 1.2 µM 0% | [3]; at 3.7 µM 3% | [3]; at 11.0 µM 6% | [3]; at 33.0 µM 11% | [3]; at 100.0 µM 23% | [4]; [17] 9% | [4]; [18] 28% | [4]; at 50.0 µM 58.4% | [5]; at 1.2 µM 2% | [5]; at 3.7 µM 4% | [5]; at 11.0 µM 6% | [5]; at 33.0 µM 22% | [5]; at 100.0 µM 25%

COc1cc([N+](=O)[O-])c2ncccc2c1Br
active: [15]; at 50.0 µM 81.8% | [4]; [18] 77% | [5]; at 1.2 µM 91% | [5]; at 3.7 µM 93% | [5]; at 11.0 µM 93% | [5]; at 33.0 µM 93% | [5]; at 100.0 µM 91%
inactive: [6]; at 1.2 µM 41% | [6]; at 3.7 µM 41% | [6]; at 11.0 µM 47% | [6]; at 33.0 µM 44% | [6]; at 100.0 µM 42% | [7]; at 1.2 µM -1% | [7]; at 3.7 µM -7% | [7]; at 11.0 µM 5% | [7]; at 33.0 µM -2% | [7]; at 100.0 µM -3% | [8]; at 1.2 µM 11% | [8]; at 3.7 µM 16% | [8]; at 11.0 µM 29% | [8]; at 33.0 µM 36% | [8]; at 100.0 µM 24% | [9]; at 1.2 µM -2% | [9]; at 3.7 µM -6% | [9]; at 11.0 µM -1% | [9]; at 33.0 µM -4% | [9]; at 100.0 µM -4% | [10]; at 1.2 µM 15% | [10]; at 3.7 µM 12% | [10]; [17] 14% | [10]; at 11.0 µM 25% | [10]; at 33.0 µM 33% | [10]; [18] 32% | [10]; at 50.0 µM 32.9% | [10]; at 100.0 µM 20% | [11]; at 1.2 µM 2% | [11]; at 3.7 µM 2% | [11]; [17] 2% | [11]; at 11.0 µM 5% | [11]; at 33.0 µM -1% | [11]; [18] 16% | [11]; at 50.0 µM 9.05% | [11]; at 100.0 µM 2% | [12]; at 1.2 µM 35% | [12]; at 3.7 µM 51% | [12]; at 11.0 µM 67% | [12]; at 33.0 µM 49% | [12]; at 100.0 µM 55% | [13]; [17] 26% | [13]; [18] 41% | [13]; at 50.0 µM 25.1% | [14]; at 1.2 µM -11% | [14]; at 3.7 µM -7% | [14]; at 11.0 µM -11% | [14]; at 33.0 µM -11% | [14]; at 100.0 µM -11% | [15]; [17] 22% | [15]; [18] 57% | [16]; at 1.2 µM -15% | [16]; at 3.7 µM -14% | [16]; [17] -4% | [16]; at 11.0 µM -16% | [16]; at 33.0 µM -18% | [16]; [18] -3% | [16]; at 50.0 µM -3.7% | [16]; at 100.0 µM -18% | [1]; at 1.2 µM -12% | [1]; at 3.7 µM 0% | [1]; at 11.0 µM 5% | [1]; at 33.0 µM 4% | [1]; at 100.0 µM 9% | [2]; at 1.2 µM -10% | [2]; at 3.7 µM -5% | [2]; at 11.0 µM -3% | [2]; at 33.0 µM -3% | [2]; at 100.0 µM -4% | [3]; at 1.2 µM 41% | [3]; at 3.7 µM 32% | [3]; at 11.0 µM 42% | [3]; at 33.0 µM 42% | [3]; at 100.0 µM 38% | [4]; [17] 53% | [4]; at 50.0 µM 29.3%

COc1ccc2nc(CCc3ccccc3)ccc2c1
inactive: [6]; at 1.2 µM -18% | [6]; at 3.7 µM -25% | [6]; at 11.0 µM -14% | [6]; at 33.0 µM -7% | [7]; at 1.2 µM -5% | [7]; at 3.7 µM -7% | [7]; at 11.0 µM -1% | [7]; at 33.0 µM -7% | [8]; at 1.2 µM -7% | [8]; at 3.7 µM -9% | [8]; at 11.0 µM 11% | [8]; at 33.0 µM 26% | [8]; at 100.0 µM 34% | [9]; at 1.2 µM -9% | [9]; at 3.7 µM -7% | [9]; at 11.0 µM -6% | [9]; at 33.0 µM -5% | [9]; at 100.0 µM 35% | [10]; at 1.2 µM -20% | [10]; at 3.7 µM -21% | [10]; [17] -6% | [10]; at 11.0 µM -27% | [10]; at 33.0 µM -8% | [10]; [18] 55% | [10]; at 50.0 µM 69.3% | [11]; at 1.2 µM -7% | [11]; at 3.7 µM -5% | [11]; [17] -7% | [11]; at 11.0 µM -8% | [11]; at 33.0 µM -11% | [11]; at 100.0 µM 50% | [12]; at 1.2 µM 3% | [12]; at 3.7 µM -8% | [12]; at 11.0 µM 11% | [12]; at 33.0 µM 2% | [13]; [17] 5% | [14]; at 1.2 µM -12% | [14]; at 3.7 µM -13% | [14]; at 11.0 µM -18% | [14]; at 33.0 µM -16% | [14]; at 100.0 µM 20% | [15]; [17] -6% | [15]; [18] -1% | [15]; at 50.0 µM -7.95% | [16]; at 1.2 µM -6% | [16]; at 3.7 µM 6% | [16]; [17] 14% | [16]; at 11.0 µM 12% | [16]; at 33.0 µM 34% | [1]; at 1.2 µM 5% | [1]; at 3.7 µM 4% | [1]; at 11.0 µM 20% | [1]; at 33.0 µM 39% | [2]; at 1.2 µM -15% | [2]; at 3.7 µM -10% | [2]; at 11.0 µM -12% | [2]; at 33.0 µM -14% | [3]; at 1.2 µM -24% | [3]; at 3.7 µM -17% | [3]; at 11.0 µM -3% | [3]; at 33.0 µM 21% | [4]; [17] -6% | [4]; at 50.0 µM 30.9% | [5]; at 1.2 µM -11% | [5]; at 3.7 µM -12% | [5]; at 11.0 µM -13% | [5]; at 33.0 µM -19%
active: [6]; at 100.0 µM 96% | [7]; at 100.0 µM 96% | [10]; at 100.0 µM 94% | [11]; [18] 81% | [11]; at 50.0 µM 84.7% | [12]; at 100.0 µM 95% | [13]; [18] 87% | [13]; at 50.0 µM 84.1% | [16]; [18] 78% | [16]; at 50.0 µM 87.7% | [16]; at 100.0 µM 88% | [1]; at 100.0 µM 99% | [2]; at 100.0 µM 91% | [3]; at 100.0 µM 96% | [4]; [18] 70% | [5]; at 100.0 µM 92%
